The values below come from PubChem BioAssay (NCATS).

The target in assay [1] is Calcium and integrin-binding protein 1 (Homo sapiens) (UniProt Q99828). In words: Primary qHTS for Identification of Calcium Integrin Binding Protein 1 (CIB1) Competitor (AID 1508620; active = well fitted curve in the direction sought with a large enough effect; an effect the other way counts as inactive or inconclusive;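 also: GST tagged CIB1 binding a fluorescein labelled alphaIIb integrin peptide tracer; top concentration of the series differs between compounds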). The following applies: CIB1-GST / FITC-alphaIIb peptide fluorescence polarization; series mostly up to 114 µM. The essentials:
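Fluorescence polarization competition: CIB1-GST (1 uM final) preincubated with compound 15 min at room temperature, then FITC-labeled alphaIIb peptide (100 nM final) added for another 15 min. Polarization read at Ex 480/Em 540.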
Background: In qHTS, concentration-response curves come from the screen itself.

Assay [2] in a line: Primary qHTS for small molecule stabilizers of the endoplasmic reticulum resident proteome: Secreted ER Calcium Modulated Protein (SERCaMP) assay (AID 1508630; active = well fitted curve in the direction sought with a large enough effect; an effect the other way counts as inactive or inconclusive). The conditions noted are these: SH-SY5Y GLuc-SERCaMP (Gaussia luciferase released on ER calcium loss) secretion, thapsigargin, luminescence; series mostly up to 38.4 µM. The essentials: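 The SH-SY5Y reporter protocol was run at 3 concentrations up to 38.3 uM (primary) or 11 concentrations (follow-up): 16 h compound, 100 nM thapsigargin for 4 h, then extracellular luciferase luminescence.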

Assay [3] is described as follows: A High-Content qHTS Against Drug Library for the Identification of Small Molecules that Inhibit DYT1 Early Onset Primary Dystonia-Associated Cell Pathology (AID 1645839; calls by dose curve). The conditions noted are these: HEK293 Flp-In EGFP-delE TorsinA, punctate imaging, 48 h; series mostly up to 46.1 µM. Summed up:
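Induced EGFP-delE TorsinA cells are imaged after 48 h of compound treatment. Punctate fusion-protein distribution gives the %pathology value, while nuclei counts flag toxicity. Wild-type EGFP-hTOR1A cells define the normal pattern.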

Assay [4] has as its target Cytochrome P450 2D6 (Homo sapiens) (UniProt P10635). In words: Cytochrome P450 family 2 subfamily D member 6 (CYP2D6) small molecule antagonists: luciferase biochemical (cell-free) qHTS assay (AID 1645840). Also: nearly all actives have a fitted effect of over 55% in size. Also: potency is read from the fitted curve at half-maximal effect. The following applies: P450-Glo CYP2D6 enzyme, luciferin luminescence, 1 h; series mostly up to 57.4 µM. The essentials:
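P450-Glo CYP2D6 system: proluciferin substrate converted by enzyme to luciferin, read by luminescence proportional to activity. Enzyme-substrate mix with compound 10 min at room temperature, then NADPH regeneration 1 h before detection reagent.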

The target in assay [5] is Cytochrome P450 2C9 (Homo sapiens) (UniProt P11712). In words: Cytochrome P450 family 2 subfamily C member 9 (CYP2C9) small molecule antagonists: luciferase biochemical (cell-free) qHTS assay (AID 1645842). Also: nearly all actives have a fitted effect of over 55% in size. Also: potency is read from the fitted curve at half-maximal effect. The conditions noted are these: P450-Glo CYP2C9 enzyme assay, luciferin luminescence; series mostly up to 57.4 µM. Summed up:
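P450-Glo CYP2C9 system: proluciferin substrate with enzyme in mix containing 0.4% BSA, 10 min at room temperature, then NADPH regeneration solution added and incubated 1 h at 37C. Detection reagent stopped reaction; luminescence read after 20 min as RLU.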

Several values for one entry are separate records, joined by “and”; a condition that tells them apart may be missing. Equal entries are not always repeated. Results filed as inconclusive are left out. Activity calls are given as the source filed them. Unless noted, calls follow the shape of the dose curve; as a rule, active = well fitted curve in the direction sought with a large enough effect in the repeat runs; inconclusive = weak or mixed curves; inactive = no such curve, though single readings can be large; an effect the other way counts as inactive or inconclusive.

Chain of Cytochrome P450 2C9 (Homo sapiens) (P11712 whole entry, looked up): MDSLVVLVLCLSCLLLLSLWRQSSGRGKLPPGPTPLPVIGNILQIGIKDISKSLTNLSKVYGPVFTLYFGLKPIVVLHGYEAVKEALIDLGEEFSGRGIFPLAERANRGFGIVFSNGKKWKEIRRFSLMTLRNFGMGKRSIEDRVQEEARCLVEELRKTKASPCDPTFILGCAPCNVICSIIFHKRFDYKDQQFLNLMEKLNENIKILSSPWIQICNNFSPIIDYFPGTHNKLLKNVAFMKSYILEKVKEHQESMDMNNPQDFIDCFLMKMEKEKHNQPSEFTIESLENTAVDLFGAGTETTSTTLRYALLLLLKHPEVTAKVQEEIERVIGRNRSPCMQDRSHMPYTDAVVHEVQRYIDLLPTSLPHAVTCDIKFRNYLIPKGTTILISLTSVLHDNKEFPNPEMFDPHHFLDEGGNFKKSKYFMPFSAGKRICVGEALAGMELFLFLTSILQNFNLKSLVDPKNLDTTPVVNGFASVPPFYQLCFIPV
Chain of Cytochrome P450 2D6 (Homo sapiens) (P10635 whole entry, looked up): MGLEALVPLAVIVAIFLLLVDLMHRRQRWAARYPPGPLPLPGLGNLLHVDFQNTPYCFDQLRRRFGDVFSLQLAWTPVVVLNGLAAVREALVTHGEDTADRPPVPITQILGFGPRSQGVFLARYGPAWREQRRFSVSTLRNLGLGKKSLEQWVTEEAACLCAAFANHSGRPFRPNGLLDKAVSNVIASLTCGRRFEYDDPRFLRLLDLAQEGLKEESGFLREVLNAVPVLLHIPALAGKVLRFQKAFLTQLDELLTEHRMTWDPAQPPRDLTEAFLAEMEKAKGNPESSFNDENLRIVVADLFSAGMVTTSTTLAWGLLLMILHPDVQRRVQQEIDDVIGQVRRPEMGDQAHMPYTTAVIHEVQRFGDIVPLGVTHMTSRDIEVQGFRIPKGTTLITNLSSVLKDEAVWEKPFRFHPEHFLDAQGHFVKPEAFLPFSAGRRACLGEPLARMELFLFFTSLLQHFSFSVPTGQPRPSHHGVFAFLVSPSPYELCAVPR
Chain of Calcium and integrin-binding protein 1 (Homo sapiens) (Q99828 whole entry, looked up): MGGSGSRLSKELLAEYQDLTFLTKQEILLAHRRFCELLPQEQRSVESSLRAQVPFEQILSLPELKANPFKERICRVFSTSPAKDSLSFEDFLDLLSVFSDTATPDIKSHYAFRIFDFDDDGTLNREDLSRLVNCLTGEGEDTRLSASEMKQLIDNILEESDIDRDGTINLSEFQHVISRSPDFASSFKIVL

Turning to `CO[C@]12C[C@@H](COC(=O)c3cncc(Br)c3)CN(C)[C@@H]1Cc1cn(C)c3cccc2c13`, the Potency entry in assay [1], in assay [2], in assay [3] and in assay [5] was “inactive” in each case. The Potency in assay [4] is 0.0155 µM (active).

For the compound `CC(C)(C)CC(C)(C)c1ccc(O)c(-n2nc3ccccc3n2)c1`, the Potency result in assay [1], in assay [2], in assay [3] and in assay [4] was “inactive” each time. In addition, in assay [5], the Potency is 10.7 µM (active) and 6.92 µM (active).

Take `CCCN(CCc1cccs1)[C@H]1CCc2c(O)cccc2C1`: the Potency result in assay [1], in assay [2], in assay [3] and in assay [5] was “inactive” throughout. For the same compound, the Potency in assay [4] is 169 nM (active) and 195 nM (active).

Consider `COc1ccc(S(=O)(=O)N2c3ccc(Cl)cc3[C@@](O)(c3ccccc3Cl)[C@H]2C(=O)N2CCC[C@@H]2C(N)=O)cc1OC`, for which the Potency entry in assay [1], in assay [2], in assay [3] and in assay [4] was “inactive” in each case. In assay [5], the Potency was 15.5 µM (active).

In the case of `Cc1cc(NS(=O)(=O)c2ccc(N)cc2)nc(C)n1`, the Potency entry in assay [1], in assay [2], in assay [3], in assay [4] and in assay [5] was “inactive” in each case.

For `CC(=O)Nc1ccc(S(=O)(=O)Nc2ccc([N+](=O)[O-])cc2)cc1`, the Potency result in assay [1], in assay [2], in assay [3] and in assay [4] was “inactive” each time. Further, the Potency in assay [5] was 13.8 µM (active).

With `COc1cc(C(=O)N2CCCCCCC2)cc(OC)c1OC`, the Potency entry in assay [1], in assay [2], in assay [3], in assay [4] and in assay [5] was “inactive” in each case.

`COc1cc(N)c(Cl)cc1C(=O)NC1CCN(Cc2ccccc2)CC1`: the Potency entry in assay [1], in assay [2], in assay [3] and in assay [5] was “inactive” in each case. In assay [4], the Potency was 0.0219 µM (active).

Take `Cc1cccc(C)c1NC(=O)CN1CCCC1`: the Potency entry in assay [1], in assay [2], in assay [3] and in assay [5] was “inactive” in each case. Besides, the Potency in assay [4] was 12.3 µM (active).

Regarding `COc1cc(C(=S)N2CCOCC2)ccc1O`, the Potency entry in assay [1], in assay [2], in assay [3], in assay [4] and in assay [5] was “inactive” throughout.

In the case of `COc1ccc(CCN(C)CCCN2CCc3cc(OC)c(OC)cc3CC2=O)cc1OC`, the Potency result in assay [1], in assay [2], in assay [3], in assay [4] and in assay [5] was “inactive” each time.

`CCC1Nc2cc(Cl)c(S(N)(=O)=O)cc2S(=O)(=O)N1` (stereo not given): the Potency result in assay [1], in assay [2], in assay [3], in assay [4] and in assay [5] was “inactive” each time.

For `Cn1c(=O)c2[nH]c(Br)nc2n(C)c1=O`, the Potency entry in assay [1], in assay [2], in assay [3], in assay [4] and in assay [5] was “inactive” each time.

Consider `NS(=O)(=O)c1ccc(Cl)c(S(N)(=O)=O)c1`, for which the Potency result in assay [1], in assay [2], in assay [3], in assay [4] and in assay [5] was “inactive” throughout.

With `CCC(C(=O)OCCOCCN(CC)CC)c1ccccc1` (stereo not given), the Potency entry in assay [1], in assay [2], in assay [3] and in assay [5] was “inactive” in each case. For the same compound, the Potency in assay [4] is 11 µM (active).

In the case of `NS(=O)(=O)c1cc(C(=O)O)cc(N2CCCC2)c1Oc1ccccc1`, the Potency entry in assay [1], in assay [2], in assay [3], in assay [4] and in assay [5] was “inactive” throughout.

For `Cc1ncc(CO)c(C=O)c1O`, the Potency entry in assay [1], in assay [2], in assay [3], in assay [4] and in assay [5] was “inactive” in each case.

On to `CNCCc1ccccn1`, for which the Potency entry in assay [1], in assay [2], in assay [3], in assay [4] and in assay [5] was “inactive” in each case.

For `CC(C)CCCC(C)N` (stereo not given), the Potency result in assay [1], in assay [2], in assay [3], in assay [4] and in assay [5] was “inactive” each time.

`Cc1cc2c(OCC(CNC(C)(C)C)OC(=O)c3ccccc3)cccc2[nH]1` (stereo not given): the Potency result in assay [1], in assay [2] and in assay [3] was “inactive” throughout. For the same compound, the Potency in assay [4] was 0.246 µM (active); in assay [5], 3.47 µM (active).

As to `CCN1CCCC(OC(=O)C(c2ccccc2)c2ccccc2)C1` (stereo not given), the Potency result in assay [1], in assay [2], in assay [3] and in assay [5] was “inactive” each time. The Potency in assay [4] was 1.38 µM (active).

Take `CCCCCCCCCCCCCCCCO`: the Potency result in assay [1], in assay [2], in assay [3], in assay [4] and in assay [5] was “inactive” throughout.

On to `O=C(Nc1cccc(C2=NCCN2)c1)Nc1cccc(C2=NCCN2)c1`, for which the Potency result in assay [1], in assay [2], in assay [3], in assay [4] and in assay [5] was “inactive” in each case.

Turning to `CCOC(=O)[C@H](CCc1ccccc1)N[C@@H](C)C(=O)N1[C@H](C(=O)O)C[C@@H]2CCC[C@@H]21`, the Potency entry in assay [1], in assay [2], in assay [3], in assay [4] and in assay [5] was “inactive” each time.

As for `COP(=O)(OC)OC(c1ccc(Cl)cc1)P(=O)(OC)OC` (stereo not given), the Potency result in assay [1], in assay [2], in assay [3], in assay [4] and in assay [5] was “inactive” throughout.

Turning to `CCCCC(CC)COC(=O)/C=C/c1ccc(OC)cc1` (stereo not given), the Potency result in assay [1], in assay [2], in assay [3] and in assay [4] was “inactive” each time. The Potency in assay [5] is 9.77 µM (active).

With `CN(C)C(=O)Nc1ccc(Cl)c(Cl)c1`, the Potency result in assay [1], in assay [2], in assay [3], in assay [4] and in assay [5] was “inactive” throughout.

Consider `Cl/C(=C\n1cncn1)c1ccc(Cl)cc1Cl`, for which the Potency result in assay [1], in assay [2] and in assay [3] was “inactive” in each case. The Potency in assay [4] was 4.9 µM (active); in assay [5] it was 11 µM (active).

Take `CCCCC(CC)CN1CN(CC(CC)CCCC)CC(C)(N)C1` (stereo not given): the Potency result in assay [1], in assay [2], in assay [3] and in assay [5] was “inactive” in each case. The Potency in assay [4] is 0.219 µM (active).

As for `CC(C)[C@@H]1CC[C@@H](C)CC1=O`, the Potency result in assay [1], in assay [2], in assay [3], in assay [4] and in assay [5] was “inactive” each time.

Regarding `CCOCCn1c(N2CCCN(C)CC2)nc2ccccc21`, the Potency entry in assay [1], in assay [2], in assay [3] and in assay [5] was “inactive” each time. Also, in assay [4], the Potency is 6.92 µM (active).
